From PubChem BioAssay AID1903 (Southern Research Specialized Biocontainment Screening …, 2009)
Hit rate of the full screen: of about 310,000 compounds, about 1,200 (0.39%) were called active. The list is a sample of the results. Measured potencies and affinities stand elsewhere. Unmarked numbers belong to inactive results. The rule behind the calls is not given here.

target: Large T antigen (Simian virus 40) (UniProt P03070); experiment: TAg ATPase/helicase activity blockers – biochemical (AID 1903); conditions: SV40 large T antigen ATPase/helicase inhibition assay; at 20 µM; active compounds read high
Sequence (P03070 whole entry, looked up): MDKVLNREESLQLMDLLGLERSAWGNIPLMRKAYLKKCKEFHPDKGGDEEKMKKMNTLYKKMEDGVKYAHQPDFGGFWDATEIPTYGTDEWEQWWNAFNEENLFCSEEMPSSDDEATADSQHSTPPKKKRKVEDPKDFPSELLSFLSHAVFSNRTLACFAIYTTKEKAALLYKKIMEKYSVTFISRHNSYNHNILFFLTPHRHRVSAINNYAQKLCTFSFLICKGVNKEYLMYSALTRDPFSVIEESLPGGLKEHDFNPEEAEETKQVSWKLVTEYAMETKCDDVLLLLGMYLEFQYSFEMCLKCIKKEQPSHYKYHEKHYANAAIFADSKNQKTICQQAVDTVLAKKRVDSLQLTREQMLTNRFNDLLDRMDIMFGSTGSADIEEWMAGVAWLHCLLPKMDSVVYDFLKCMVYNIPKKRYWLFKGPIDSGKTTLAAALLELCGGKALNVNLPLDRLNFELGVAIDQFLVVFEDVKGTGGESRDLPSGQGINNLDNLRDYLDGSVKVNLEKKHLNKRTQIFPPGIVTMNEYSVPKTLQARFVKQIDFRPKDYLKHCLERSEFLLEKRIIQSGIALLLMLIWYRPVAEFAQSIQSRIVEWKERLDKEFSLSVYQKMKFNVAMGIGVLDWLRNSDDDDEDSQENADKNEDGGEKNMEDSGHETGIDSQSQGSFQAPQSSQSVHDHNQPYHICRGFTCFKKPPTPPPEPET

Row | SMILES | inhibition
1 | Cc1[nH]n(-c2ccccc2)c(=O)c1C=Nc1ccc2[nH]c(=O)[nH]c2c1 | 19.5%
2 | CCc1ccc(S(=O)(=O)NCC(O)COc2ccc(OC)cc2)cc1 (configuration not stated) | 1.57%
3 | Nc1ccc(CCS(N)(=O)=O)cc1 | 2.24%
4 | O=C(Oc1coc(CSc2ncccn2)cc1=O)c1ccccc1[N+](=O)[O-] | 18.4%
5 | Cc1ccc2c3c(c(SCC(=O)Nc4nccs4)nc2c1)CCCC3 | -1.03%
6 | Cn1c(-c2ccccc2[N+](=O)[O-])[n+](C)c2ccccc21 | 11.2%
7 | Cc1cc(/C=C2\C(=N)N3N=C(CC(=O)N4CCOCC4)SC3=NC2=O)c(C)n1-c1ccccc1 | 11.9%
8 | CCOC(=O)C1CC2CC(C1)CN(C(=O)C1CCCCC1)C2 (configuration not stated) | 1.74%
9 | O=[N+]([O-])c1ccccc1N=Nc1ccc(O)cc1 | 16.2%
10 | C/C(=N\Nc1ccc([N+](=O)[O-])cc1)c1ccc(O)cc1 | 23.8%
11 | [O-]/C(=C(\C(=S)NCc1ccco1)[n+]1ccccc1)c1ccccc1Br | 20.6%
12 | CS(=O)(=O)c1ccc(Cl)c(NC(=O)CCNC(=O)c2ccco2)c1 | 1.63%
13 | CC(C)c1nnc(NC(=O)CCC(=O)N2CCC(Cc3ccccc3)CC2)s1 | 16.2%
14 | CC(C)CN1C(=O)c2ccc(C(=O)Nc3ccccn3)cc2C1=O | 3.11%
15 | C=CCN1CC(c2nc3ccccc3n2CCOc2ccccc2)CC1=O (configuration not stated) | -0.56%
16 | CN(C)/N=C/c1ccc(N2CCOCC2)cc1 | 16.2%
17 | CN(CC(=O)Nc1ccc(N2CCOCC2)cc1)CC(=O)Nc1ccc(N2CCOCC2)cc1 | 21.6%
18 | CN(C)C(CNc1ccc(S(C)(=O)=O)cc1[N+](=O)[O-])Cc1ccccc1 (configuration not stated) | -5.33%
19 | CCOC(=O)/C(C#N)=C/Nc1ccccc1NS(=O)(=O)c1ccc(C)c(C)c1 | 9.42%
20 | COc1cc2c(cc1NC(=S)Nc1cccc3ccccc13)oc1ccccc12 | 29.9%
21 | CNC(=S)Nc1cc2oc3ccccc3c2cc1OC | 18.4%
22 | N#CC(=Cc1ccc(O)cc1)C(N)=C(C#N)C#N | 8.06%
23 | CN(C)/C=C(\C#N)C(N)=C(C#N)C#N | -3.37%
24 | O=C(N/N=C/C1CC=CCC1)c1cc(Br)ccc1O (configuration not stated) | 1.73%

Row | SMILES | inhibition
25 | C=C1C(=O)O[C@@H]2C[C@@H](C)[C@@H]3C=CC(=O)[C@@]3(C)[C@@H](OC(C)=O)[C@H]12 | 35.6%
26 | CC(=O)O[C@@H]1[C@H]2[C@@H](C[C@@H](C)[C@@H]3C=CC(=O)[C@@]13C)OC(=O)[C@@H]2C | 11.5%
27 | CCOc1cc(/C=C(\C#N)C(N)=O)ccc1OCc1c(C)no[n+]1[O-] | 10.9%
28 | COc1ccccc1Oc1ccc(NC(=O)c2ccc(Cl)cc2)cc1 | 6.92%
29 | CS(=O)(=O)c1ccc(N)cc1 | -0.19%
30 | CS(=O)(=O)c1ccc2nc(N)sc2c1 | 0.3%
31 | CC(C)OC(=O)NC(Nc1ccccc1C(=O)O)(C(F)(F)F)C(F)(F)F | 6.18%
32 | Cc1ccc(C(=O)N[C@H](C(=O)Nc2sccc2C(N)=O)C(C)C)cc1 | -5.98%
33 | COc1ccc(OCc2nn3c(-c4cccc(OC)c4)nnc3s2)cc1 | 8.77%
34 | O=C(O)c1ccc(/C=C2\SC(=S)N(Nc3ccccc3)C2=O)cc1 | 32.2%
35 | O=C1/C(=C/c2cccnc2)SC(=S)N1Nc1ccccc1 | 29.5%
36 | CC(/C=N/NC(=O)c1sc(N)nc1C)=C\c1ccccc1 | 17.8%
37 | Cc1cc(C(=O)O)ccc1-c1ccc(/C=C2\NC(=O)N(Cc3ccc(F)cc3)C2=O)o1 | 37.5%
38 | CC1=C(C#N)C(=O)NC(=O)/C1=C\c1ccc(-c2ccc(C)cc2[N+](=O)[O-])o1 | 33.3%
39 | O=[N+]([O-])c1ccccc1-c1ccc(/C=N/n2cnnc2)o1 | 14.3%
40 | NS(=O)(=O)c1ccc(-c2ccc(/C=C3\C(=O)Nc4cc(Cl)ccc43)o2)cc1 | -8.34%
41 | Cc1ccc(-c2ccc(/C=C3/NC(=O)NC3=O)o2)cc1[N+](=O)[O-] | 28.5%
42 | CC1=C(C#N)C(=O)NC(=O)/C1=C\c1ccc(-c2cc(C)c(C)cc2[N+](=O)[O-])o1 | 17.5%
43 | O=C(COc1cccc(NC(=O)c2ccccc2)c1)c1ccccc1 | 5.06%
44 | CCN(C(=O)CN1CCOCC1)c1c(N)n(Cc2ccccc2)c(=O)[nH]c1=O | 7.23%
45 | Cc1ccc(S(=O)(=O)NCCNC(=O)CN2CCCC2)cc1 | 0.78%
46 | CC1(C)CC(=O)N(CC(=O)N2CCN(c3ncccn3)CC2)c2ccccc2S1(=O)=O | -1.17%
47 | O=C(NNc1c(Cl)cccc1Cl)c1c(F)cccc1Cl | 9.15%
